Structures can show the parent of a compound that is named as a salt.
Columns and labels:
Assay in all cases: phenotypically active (imaging signature differs from DMSO and reproducible) at any of 0.3-9 uM (binary (1 = active, 0 = inactive)); higher = active
Conditions in all cases: treatment time: 24 h
A549-ACTB-RAB5A = test system: A549-ACTB-RAB5A
In short: (§1)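 Four wells per concentration (0.3, 1, 3 or 9 µM) were treated for 24 h in each of fifteen gene-edited reporter lines from A549, HepG2 and WPMY1 cells, then imaged live. After normalising live-cell features to solvent control wells, deviation was defined as ≥3 of 4 wells lying past the 95th percentile of control Euclidean distances. Reproducibility was defined as a median replicate Pearson correlation above the 95th percentile of non-replicates. Both had to hold for phenotypic activity.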

A549-CANX-COX4 = test system: A549-CANX-COX4
In short: as §1

A549-GM130-SQSTM1 = test system: A549-GM130-SQSTM1
In short: as §1

A549-TP53BP1-CLTA = test system: A549-TP53BP1-CLTA
In short: as §1

A549-TUBA1B-RELA = test system: A549-TUBA1B-RELA
In short: as §1

HepG2-ACTB-RAB5A = test system: HepG2-ACTB-RAB5A
In short: as §1

HepG2-CANX-COX4 = test system: HepG2-CANX-COX4
In short: as §1

HepG2-GM130-SQSTM1 = test system: HepG2-GM130-SQSTM1
In short: as §1

HepG2-TP53BP1-CLTA = test system: HepG2-TP53BP1-CLTA
In short: as §1

HepG2-TUBA1B-RELA = test system: HepG2-TUBA1B-RELA
In short: as §1

WPMY1-ACTB-RAB5A = test system: WPMY1-ACTB-RAB5A
In short: as §1

WPMY1-CANX-COX4 = test system: WPMY1-CANX-COX4
In short: as §1

WPMY1-GM130-SQSTM1 = test system: WPMY1-GM130-SQSTM1
In short: as §1

WPMY1-TP53BP1-CLTA = test system: WPMY1-TP53BP1-CLTA
In short: as §1

WPMY1-TUBA1B-RELA = test system: WPMY1-TUBA1B-RELA
In short: as §1

Measured: phenotypically active

CN1CCN2c3ncccc3Cc3ccccc3C2C1 (stereo not given) [Mirtazapine]
inactive: A549-ACTB-RAB5A 0 | A549-CANX-COX4 0 | A549-GM130-SQSTM1 0 | A549-TP53BP1-CLTA 0 | A549-TUBA1B-RELA 0 | HepG2-ACTB-RAB5A 0 | HepG2-CANX-COX4 0 | HepG2-GM130-SQSTM1 0 | HepG2-TP53BP1-CLTA 0 | HepG2-TUBA1B-RELA 0 | WPMY1-ACTB-RAB5A 0 | WPMY1-CANX-COX4 0 | WPMY1-GM130-SQSTM1 0 | WPMY1-TP53BP1-CLTA 0 | WPMY1-TUBA1B-RELA 0

CN1C(=O)OC(C)(C)C1=O [trimethadione]
inactive: A549-ACTB-RAB5A 0 | A549-CANX-COX4 0 | A549-GM130-SQSTM1 0 | A549-TP53BP1-CLTA 0 | A549-TUBA1B-RELA 0 | HepG2-ACTB-RAB5A 0 | HepG2-CANX-COX4 0 | HepG2-GM130-SQSTM1 0 | HepG2-TP53BP1-CLTA 0 | HepG2-TUBA1B-RELA 0 | WPMY1-ACTB-RAB5A 0 | WPMY1-CANX-COX4 0 | WPMY1-GM130-SQSTM1 0 | WPMY1-TP53BP1-CLTA 0 | WPMY1-TUBA1B-RELA 0

c1ccc2c(c1)CCCC2C1=NCCN1 (stereo not given) [tetrahydrozoline]
inactive: A549-ACTB-RAB5A 0 | A549-CANX-COX4 0 | A549-GM130-SQSTM1 0 | A549-TP53BP1-CLTA 0 | A549-TUBA1B-RELA 0 | HepG2-ACTB-RAB5A 0 | HepG2-CANX-COX4 0 | HepG2-GM130-SQSTM1 0 | HepG2-TP53BP1-CLTA 0 | HepG2-TUBA1B-RELA 0 | WPMY1-ACTB-RAB5A 0 | WPMY1-CANX-COX4 0 | WPMY1-GM130-SQSTM1 0 | WPMY1-TP53BP1-CLTA 0 | WPMY1-TUBA1B-RELA 0

CCN(c1ccccc1)c1cc(NC)[n+](C)c(C)n1
inactive: A549-ACTB-RAB5A 0 | A549-CANX-COX4 0 | A549-GM130-SQSTM1 0 | A549-TP53BP1-CLTA 0 | A549-TUBA1B-RELA 0 | HepG2-ACTB-RAB5A 0 | HepG2-CANX-COX4 0 | HepG2-GM130-SQSTM1 0 | HepG2-TP53BP1-CLTA 0 | HepG2-TUBA1B-RELA 0 | WPMY1-ACTB-RAB5A 0 | WPMY1-CANX-COX4 0 | WPMY1-GM130-SQSTM1 0 | WPMY1-TP53BP1-CLTA 0 | WPMY1-TUBA1B-RELA 0

C[N+]1(C)CCC(=C(c2ccccc2)c2ccccc2)CC1 [diphemanil]
inactive: A549-ACTB-RAB5A 0 | A549-CANX-COX4 0 | A549-GM130-SQSTM1 0 | A549-TP53BP1-CLTA 0 | A549-TUBA1B-RELA 0 | HepG2-ACTB-RAB5A 0 | HepG2-CANX-COX4 0 | HepG2-GM130-SQSTM1 0 | HepG2-TP53BP1-CLTA 0 | HepG2-TUBA1B-RELA 0 | WPMY1-ACTB-RAB5A 0 | WPMY1-CANX-COX4 0 | WPMY1-GM130-SQSTM1 0 | WPMY1-TP53BP1-CLTA 0 | WPMY1-TUBA1B-RELA 0

CC(C)OC(=O)C(C)(C)Oc1ccc(C(=O)c2ccc(Cl)cc2)cc1 [Fenofibrate]
inactive: A549-ACTB-RAB5A 0 | A549-CANX-COX4 0 | A549-GM130-SQSTM1 0 | A549-TP53BP1-CLTA 0 | A549-TUBA1B-RELA 0 | HepG2-ACTB-RAB5A 0 | HepG2-CANX-COX4 0 | HepG2-GM130-SQSTM1 0 | HepG2-TP53BP1-CLTA 0 | HepG2-TUBA1B-RELA 0 | WPMY1-ACTB-RAB5A 0 | WPMY1-CANX-COX4 0 | WPMY1-GM130-SQSTM1 0 | WPMY1-TP53BP1-CLTA 0 | WPMY1-TUBA1B-RELA 0

C[N+](C)(C)CC[N+]1(C)Cc2c(Cl)c(Cl)c(Cl)c(Cl)c2C1 [Chlorisondamine diiodide]
inactive: A549-ACTB-RAB5A 0 | A549-CANX-COX4 0 | A549-GM130-SQSTM1 0 | A549-TP53BP1-CLTA 0 | A549-TUBA1B-RELA 0 | HepG2-ACTB-RAB5A 0 | HepG2-CANX-COX4 0 | HepG2-GM130-SQSTM1 0 | HepG2-TP53BP1-CLTA 0 | HepG2-TUBA1B-RELA 0 | WPMY1-ACTB-RAB5A 0 | WPMY1-CANX-COX4 0 | WPMY1-GM130-SQSTM1 0 | WPMY1-TP53BP1-CLTA 0 | WPMY1-TUBA1B-RELA 0

COC(=O)/C=C/c1cccc(N(Cc2ccc(-c3ccc(N(C)C)cc3)cc2)C(=O)C2CCCCC2)c1 [fexaramine]
inactive: A549-ACTB-RAB5A 0 | A549-CANX-COX4 0 | A549-GM130-SQSTM1 0 | A549-TP53BP1-CLTA 0 | A549-TUBA1B-RELA 0 | HepG2-ACTB-RAB5A 0 | HepG2-CANX-COX4 0 | HepG2-GM130-SQSTM1 0 | HepG2-TP53BP1-CLTA 0 | HepG2-TUBA1B-RELA 0 | WPMY1-ACTB-RAB5A 0 | WPMY1-CANX-COX4 0 | WPMY1-GM130-SQSTM1 0 | WPMY1-TP53BP1-CLTA 0 | WPMY1-TUBA1B-RELA 0

COC(=O)C(Cc1ccc(OCCn2c(=O)sc3cc(C(=O)c4ccccc4)ccc32)cc1)C(=O)OC
inactive: A549-ACTB-RAB5A 0 | A549-CANX-COX4 0 | A549-GM130-SQSTM1 0 | A549-TP53BP1-CLTA 0 | A549-TUBA1B-RELA 0 | HepG2-ACTB-RAB5A 0 | HepG2-CANX-COX4 0 | HepG2-GM130-SQSTM1 0 | HepG2-TP53BP1-CLTA 0 | HepG2-TUBA1B-RELA 0 | WPMY1-ACTB-RAB5A 0 | WPMY1-CANX-COX4 0 | WPMY1-GM130-SQSTM1 0 | WPMY1-TP53BP1-CLTA 0 | WPMY1-TUBA1B-RELA 0

COc1ccc(Cl)cc1C(=O)NCCc1ccc(S(=O)(=O)NC(=O)NC2CCCCC2)cc1 [glyburide]
inactive: A549-ACTB-RAB5A 0 | A549-CANX-COX4 0 | A549-GM130-SQSTM1 0 | A549-TP53BP1-CLTA 0 | A549-TUBA1B-RELA 0 | HepG2-ACTB-RAB5A 0 | HepG2-CANX-COX4 0 | HepG2-GM130-SQSTM1 0 | HepG2-TP53BP1-CLTA 0 | HepG2-TUBA1B-RELA 0 | WPMY1-ACTB-RAB5A 0 | WPMY1-CANX-COX4 0 | WPMY1-GM130-SQSTM1 0 | WPMY1-TP53BP1-CLTA 0 | WPMY1-TUBA1B-RELA 0

CO/N=C/C1=CCCN(C)C1 [Milameline hydrochloride]
inactive: A549-ACTB-RAB5A 0 | A549-CANX-COX4 0 | A549-GM130-SQSTM1 0 | A549-TP53BP1-CLTA 0 | A549-TUBA1B-RELA 0 | HepG2-ACTB-RAB5A 0 | HepG2-CANX-COX4 0 | HepG2-GM130-SQSTM1 0 | HepG2-TP53BP1-CLTA 0 | HepG2-TUBA1B-RELA 0 | WPMY1-ACTB-RAB5A 0 | WPMY1-CANX-COX4 0 | WPMY1-GM130-SQSTM1 0 | WPMY1-TP53BP1-CLTA 0 | WPMY1-TUBA1B-RELA 0

CNCC[C@@H](Oc1ccccc1C)c1ccccc1 [atomoxetine]
inactive: A549-ACTB-RAB5A 0 | A549-CANX-COX4 0 | A549-GM130-SQSTM1 0 | A549-TP53BP1-CLTA 0 | A549-TUBA1B-RELA 0 | HepG2-ACTB-RAB5A 0 | HepG2-CANX-COX4 0 | HepG2-GM130-SQSTM1 0 | HepG2-TP53BP1-CLTA 0 | HepG2-TUBA1B-RELA 0 | WPMY1-ACTB-RAB5A 0 | WPMY1-CANX-COX4 0 | WPMY1-GM130-SQSTM1 0 | WPMY1-TP53BP1-CLTA 0 | WPMY1-TUBA1B-RELA 0

— the supplement of paper PMC7411054
